The record followed here is ChEMBL document CHEMBL3988442, “University of Dundee, Small-Polar-MMV Screening Library” (2021).

Structures are written as SMILES. Among all 48,000 compounds or so, about 13,000 (27%) showed an effect of 50% or more. The list shows a part of the results.

The subject of this assay is Wolbachia pipientis. The experiment in a line: Anti-Wolbachia Cell-Based Screen. Format: functional. Details: scale not given: in the data most compounds retested in dose-response had high values. The settings on record: 5 µM.
For `CC(C)c1nc(CN(C)Cc2cnc(N3CCOCC3)nc2)no1`, the “Percent Effect” value is on record as -9.471%. Under `Cc1cc(C2CCCN2C(=O)NCc2cccc(F)c2)on1` (stereo unspecified) stands -2.715%; under `COc1ccc(C2CCCN2S(=O)(=O)c2cc(F)ccc2F)cc1` (stereo unspecified), 118.1%. On to `COc1ccc(-c2nnc(C(C)N3CCC4(CC3)OCCO4)o2)cc1` (stereo unspecified), for which the “Percent Effect” value was -10.61%. Under `CN1CCCN(c2nccc(-c3c[nH]nc3-c3ccncc3)n2)CC1` stands 94.49%; under `c1ccc(-n2ncc(CNCC3CCCN3c3cccnn3)n2)cc1` (stereo unspecified), 8.726%; under `Cc1ccc(NC(=O)Cn2ccc3c(=O)n(C)ccc32)cc1F`, 136.8%.

In the case of `CCOC(=O)c1nnc2ccccc2c1N1CCN(CC)CC1`, the “Percent Effect” value is on record as -7.556%. For `COc1ccc(C2CCCN2c2ccnc(C)c2Cl)c(OC)c1` (stereo unspecified), the “Percent Effect” value is reported as -16.05%. Turning to `O=C1O[C@@H]2CN(Cc3cc4ccccc4s3)C[C@@H]2N1Cc1ccccn1`, the “Percent Effect” value is recorded as 7.899%. In the case of `CS(=O)(=O)N1CCO[C@H]2[C@@H](Oc3ncccc3F)CC[C@@H]21.O=C(O)C(F)(F)F`, the “Percent Effect” value worked out at 100.8%. Then `CN(CC1CCC1)C(=O)Nc1cccnc1-n1cncn1`, with -2.5%. Under `Cc1cccc(NC(=O)C2CCc3ccccc3N2)c1.Cl` (stereo unspecified) stands 2.596%; under `CCO[C@@H]1CN(Cc2scnc2C)[C@@H]2CCCO[C@@H]21.O=C(O)C(F)(F)F.O=C(O)C(F)(F)F`, -1.893%; under `CCC(=O)N1CC[C@H]2[C@H](C[C@@H](CN3CCCC3)N2c2nccs2)C1.O=C(O)C(F)(F)F.O=C(O)C(F)(F)F`, 104%. Take `Cc1noc([C@@H](C)NCc2cccc(Cl)c2)c1C(=O)O.Cl`: the “Percent Effect” value was -9.594%. Under `Cc1ccc(-c2cccc(-c3ccn(CCN4CCCC4)n3)c2)nn1` stands -8.933%; under `CCC(NS(=O)(=O)N1CCOCC1)c1ccccc1OC` (stereo unspecified), -7.282%. Take `Cc1noc(C)c1NS(=O)(=O)c1cc(Cl)c(Cl)c(C(=O)O)c1`: the “Percent Effect” value is reported as -2.046%. With `CCc1noc(C)c1C(=O)NCc1cc[nH]n1`, the “Percent Effect” value is recorded as -9.348%. Under `COc1cccc(CCC2CCCN(C(=O)c3ccccn3)C2)c1` (stereo unspecified) stands -14.56%; under `CC(=O)N1CCCC(c2nc(-c3ccccc3)c[nH]2)C1` (stereo unspecified), -5.299%; under `Cc1nc2c(c(N(C)C)n1)CCN(C(=O)c1sccc1S(N)(=O)=O)C2`, -20.97%. As for `O=C(c1csc(-c2cccs2)n1)N1CCCC1Cn1cccn1` (stereo unspecified), the “Percent Effect” value was 4.192%. Regarding `COc1cccc2c1OCC(NC(=O)NCCC(N)=O)C2` (stereo unspecified), the “Percent Effect” value amounted to 107.1%. Regarding `O=C(Cc1ccon1)NC1CCCN(c2ccccc2F)C1=O` (stereo unspecified), the “Percent Effect” value worked out at 99.65%. As for `CC(NC(=O)C1=NN(C)C(=O)CC1)c1ccc(Cl)cc1Cl` (stereo unspecified), the “Percent Effect” value is -11.2%. Then `Oc1cccc(CNCC2CCCO2)c1` (stereo unspecified), with 10.1%. Under `COC(=O)c1c(Cl)c(C2CC2)nc2onc(C)c12` stands 129%; under `CN(c1ccc(OCc2cnc(Cl)s2)cc1)S(C)(=O)=O`, 2.089%.

For the compound `CCn1ncc2c1C(COCC1CC1)N(C(=O)c1ccncn1)CC2.O=C(O)C(F)(F)F` (stereo unspecified), the “Percent Effect” value is given as -5.083%. Then `Cn1nccc1-c1nc2c(cc1C(=O)O)CCN(CC1CC1)CC2`, with -6.641%; and `CCNC(=O)[C@@H]1C[C@@H](N)CN1Cc1ccc(-c2ccccc2C#N)o1`, with -0.5053%; and `Cc1ccc(C2COCCN2C(=O)c2ccc(N(C)C)cc2)o1` (stereo unspecified), with 16.04%. Under `COC(=O)CNC(=O)N1CCN(c2nc3ccccc3n2C)CC1` stands 124.8%; under `CN(C)c1nc2c(c(=O)[nH]1)CCN(C(=O)c1ccc(=O)[nH]c1)C2`, -0.009534%; under `O=C(NC1(c2nc(C3CC3)no2)CCCCC1)c1cccnc1O`, -6.139%. Under `COc1ccccc1-c1ccnc2nc(N3CCCCC3)[nH]c(=O)c12` stands 113.6%; under `CC(C)COC(C)C(=O)NCc1ccccc1Cn1ccnc1` (stereo unspecified), -1.115%; under `Cc1cc(S(=O)(=O)Nc2cccc(-n3cccc3)c2)sc1C(=O)O`, -5.79%. As to `Oc1nc(N2CCOCC2)nc2c1CCN(Cc1ccc(F)cc1)CC2`, the “Percent Effect” value was 116.9%. Consider `Cc1cnn(C2CN(CC(O)c3ccccc3)C2)c1` (stereo unspecified), for which the “Percent Effect” value was 7.133%. Under `C1CC(CN2C[C@@H]3C[C@@H](c4nnc(C5CC5)o4)O[C@@H]3C2)CCO1` stands 101.2%. Under `NC(=O)CN1CCCN(C(=O)c2ccc(SC(F)F)cc2)CC1` stands 104.9%; under `Cc1cncc(C(=O)N2CCCC(C(=O)CCc3ccccc3)C2)c1` (stereo unspecified), -18.81%.

`CCN1CCC(CC(=O)N2CCn3cccc3C2c2cccnc2)CC1` (stereo unspecified): the “Percent Effect” value is -1.172%.

Turning to `CCC1(C(=O)O)CCCN(C(=O)c2ccc(N3CCN(C)CC3)cc2)C1` (stereo unspecified), the “Percent Effect” value is reported as 4.53%.

As for `CC(SCCC(=O)NC(N)=O)c1ccc(F)cc1F` (stereo unspecified), the “Percent Effect” value is reported as -2.178%. Under `CCC(Oc1ccc(N(C)S(C)(=O)=O)cc1)C(=O)N(C)C` (stereo unspecified) stands -17.11%. Then `CC(=O)N1CCCC2(C1)CN(c1ncc(C)cn1)CCO2.O=C(O)C(F)(F)F` (stereo unspecified), with -4.18%; and `c1nc(N2CCCCC2Cn2cncn2)c2sccc2n1` (stereo unspecified), with 0.3831%. Take `Cc1cnc(N2CCC3(CC2)CCN(c2cncnc2)C3=O)nc1`: the “Percent Effect” value is -8.08%. Under `Cc1n[nH]c(C)c1C1CCCN1C(=O)c1cc(Br)c[nH]1` (stereo unspecified) stands 3.439%. For the compound `CC(NC(=O)CN(C)S(C)(=O)=O)c1ccc(F)cc1` (stereo unspecified), the “Percent Effect” value turned out to be -21.23%. In the case of `Cn1nc(C2CCCN2)c2c(C(=O)NCC(F)(F)F)cc(C3CC3)nc21` (stereo unspecified), the “Percent Effect” value stood at 125.9%.

In the case of `Cc1oncc1C(=O)N1CCC2(CCN(Cc3ccccn3)C2=O)C1` (stereo unspecified), the “Percent Effect” value is given as -15.28%. Then `CS(=O)(=O)N1C[C@@H]2CC[C@H](C1)N(Cc1cscn1)C2=O`, with -6.714%; and `COCCN(C)C[C@@H]1CCC[C@@H]2CN(Cc3ccc(OC)nc3)C[C@@H]21.O=C(O)C(F)(F)F.O=C(O)C(F)(F)F`, with 8.299%; and `O=C(Nc1ccc(Cl)cn1)C1CCCN(Cc2ccccn2)C1` (stereo unspecified), with 22.45%. With `Nc1nc2nc(C3CCCN(C(=O)c4cncs4)C3)ccc2s1` (stereo unspecified), the “Percent Effect” value was 108.5%.

As for `CC1CN(C(=O)C2(c3ccc(F)cc3F)CCOCC2)CCO1` (stereo unspecified), the “Percent Effect” value is recorded as -18.6%. Then `CC(=O)N1CCC(n2nccc2-c2cnc(N(C)CCO)nc2)CC1`, with 107.1%. Consider `COCCN1CCC(CN(CC2CCCO2)C(=O)CNC(C)=O)CC1` (stereo unspecified), for which the “Percent Effect” value was 106.5%. Take `FC(F)(F)c1cc(C2CCCN(c3cnccn3)C2)n2ccnc2n1` (stereo unspecified): the “Percent Effect” value is 112.2%. Then `O=C(c1ccccn1)N1CCC(c2nccn2Cc2ccncc2)CC1`, with 7.014%.

For the compound `CS(=O)(=O)N[C@@H]1CCN(Cc2ccncc2)[C@H]1Cc1cccnc1`, the “Percent Effect” value is -7.843%.

Consider `CN(C)C(=O)[C@@H]1CCO[C@@H]2CCN(c3ncccn3)C[C@@H]21.O=C(O)C(F)(F)F`, for which the “Percent Effect” value is given as 0.2661%. Under `CC(NCc1ccccc1Cl)c1ccc2[nH]c(=O)[nH]c2c1` (stereo unspecified) stands 97.6%. For the compound `Cc1c(CNS(=O)(=O)c2cccc(COC(C)C)c2)cnn1C`, the “Percent Effect” value is -15.21%. Under `CNC(=O)[C@@H]1[C@@H](c2ccccc2)CN2CCN(Cc3ccccn3)C[C@H]12` stands 89.14%; under `CCOc1ccc(C(C)NC(=O)N2CCC(C(N)=O)CC2)cc1OC` (stereo unspecified), -11.4%; under `CC(C)COC(C)C(=O)NCCNS(C)(=O)=O` (stereo unspecified), 116.1%. Then `CCn1c(CC2CCN(C(=O)C3CC(C(C)C)=NO3)CC2)nn(C)c1=O` (stereo unspecified), with 5.338%.

Consider `CN(C)C(=O)CCC1CCCN(Cc2cccc(-c3ccccn3)c2)C1` (stereo unspecified), for which the “Percent Effect” value is given as 9.493%. Consider `CN1CCOC[C@H]1c1nc(-c2cccc(F)c2)c[nH]1`, for which the “Percent Effect” value was 6.119%. Then `CC(C)NC(=O)[C@@H]1CC[C@@H]2[C@@H](CCN2Cc2ccc3ccccc3n2)O1.O=C(O)C(F)(F)F`, with -12.2%; and `CC(C)c1nnc(CN(C)C(c2ccc(F)cc2)c2cccnc2)o1` (stereo unspecified), with 1.551%; and `Cc1cc(N2CCCN(C(=O)Cc3cc(F)cc(F)c3)CC2)ccn1`, with -40.46%. Under `Cc1noc(C)c1CN1CCn2c(COC(C)C)nnc2C1` stands -15.51%. Under `O=C(NCC1SCCc2ccccc21)c1cscn1` (stereo unspecified) stands 1.343%; under `Cc1ccn(-c2ccccc2NCc2cccnc2)n1`, -3.836%.

Take `Cn1ccnc1CN1CCN2C[C@H](OCc3ccccc3)C[C@H]2C1.O=C(O)C(F)(F)F.O=C(O)C(F)(F)F`: the “Percent Effect” value worked out at -3.164%. Under `Cc1nnc(C[C@@H]2COC[C@H]3CN(C(=O)C4=CCCC4)C[C@@H]23)o1` stands -9.93%; under `Cc1ccc(N2CC[C@H](O)[C@@H]2Cc2cnn(C)c2)nn1`, 105.5%; under `Cc1ccc(C(=O)N2CCC3(CCCN(c4ncc(F)cn4)C3)C2)cn1.O=C(O)C(F)(F)F` (stereo unspecified), 104%. Under `CCOCCCn1c(NC(=O)c2cnc(C)cn2)nc2ccccc21` stands 19.12%; under `CCc1ccc(CN(C)C(=O)C2CC(=O)N(c3cccc(O)c3)C2)nc1` (stereo unspecified), -3.145%. Then `CC(Oc1ccccc1C(F)(F)F)C(=O)NCCCC(N)=O` (stereo unspecified), with -9.185%; and `COc1ccsc1C(=O)N1CCCC(n2nc(C)nc2C)C1` (stereo unspecified), with -12.01%; and `CNC(=O)c1noc(CN2CC[C@](C)(O)[C@H](C)C2)n1`, with 23.29%.

As to `Cc1ccc2c(n1)N(Cc1cccnc1)CCN(C(=O)C1CC=CC1)C2`, the “Percent Effect” value was 112.8%.

Take `O=C(c1csc(C2CC2)n1)N1CCCCC1Cn1cccn1` (stereo unspecified): the “Percent Effect” value was 99.33%.

Take `O=C(NCCc1cccs1)NCC(O)c1cccc(F)c1` (stereo unspecified): the “Percent Effect” value came out at 94.53%. Then `COCC1CN(Cc2cccnc2OC)Cc2cnn(C)c21` (stereo unspecified), with -15.02%; and `CC(C)(C)C(=O)N1C[C@@H](F)[C@@H](OCc2nc3ncccc3[nH]2)C1`, with -11.47%; and `CCc1nc(CN2CCN(C(=O)c3csc(C(C)C)n3)CC2)no1`, with -9.148%. Then `Cc1nc(N2CCN(C(=O)c3cccs3)CC2)cc(-n2cccc2)n1`, with 0.4402%; and `c1cc(-c2nccn2CCc2nc3c(s2)CCC3)ccn1`, with 7.441%. Under `C1CC(CN2CCOCC3(CCN(C4CCOCC4)C3)C2)CCO1` (stereo unspecified) stands -8.937%; under `CCC(N)C(=O)N1CCC(OCc2ccc(Cl)c(Cl)c2)CC1.Cl` (stereo unspecified), 104.6%. Turning to `CC1CCN(C(=O)C(C)N2CCc3[nH]nc(C(F)(F)F)c3C2)CC1` (stereo unspecified), the “Percent Effect” value was -0.1757%.
